Data on 114 compounds can be found in PubChem BioAssay AID2401 (Southern Research Specialized Biocontainment Screening …, 2010).

Out of some 2,200 compounds screened, about 530 (24%) were called active.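 Rule for the calls: active = inhibition above a set limit at one or more concentrations of the dose series; inactive = inhibition under that limit at every dose.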 Only a sample is shown. Measured potencies and affinities stand elsewhere.

A short description of this assay: S. Typhimurium nonspecific reporter signal inhibition – Salmonella Typhimurium, GFP fluorescence, counter-screen for PhoP regulon inhibitor project, dose response (AID 2401).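 Note: S. typhimurium with Mg-insensitive nmpC-GFP reporter grown at 10 µM Mg2+; drop in reporter fluorescence reflects general culture growth inhibition.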 To be noted: 4 h; series mostly up to 150 µM.
In the case of `CC(C)NC(=O)CSc1nc(N)c(NC(=O)c2ccccc2F)c(=O)[nH]1`, the compound was classed as inactive.
`Cc1ccc(Cl)cc1-c1ccc(/C=N/n2cnnc2)o1`: the compound was classed as inactive.
`Cc1cccc(C)c1NC(=O)CCCSc1nnc(-c2ccc(Cl)cc2)n1-c1ccccc1`: the compound was classed as inactive.
Turning to `CCCCn1c(-c2ccccc2)nc2c(=O)n(C)c(=O)[nH]c21`, the compound was classed as inactive.
In the case of `Cc1noc(C)c1CSc1nc2ccccc2nc1NS(=O)(=O)c1ccc(Cl)cc1`, the outcome was inactive.
`C/C(=C\C(=O)c1cccnc1)Nc1ccc(O)cc1`: the result was inactive.
With `CC(=O)Nc1ccc(OC(=O)c2cccnc2)cc1`, the outcome was inactive.
The value for `N/C(=N\OC(=O)COc1ccc(Cl)cc1)c1cccnc1` was “inactive”; that for `O=C1NN(c2ccccc2)C(=O)/C1=C\c1coc2ccc(O)cc2c1=O` was “inactive”.
`Cc1ccc2occ(/C=N/O)c(=O)c2c1`: the result was inactive.
In the case of `N/C(=N\OC(=O)Cc1ccc(Cl)cc1)c1cccnc1`, the call was inactive.
Take `CCCCn1c(SCC(=O)Nc2nnc(CC)s2)nc2c1c(=O)n(C)c(=O)n2C`: the call was inactive.
`Cc1ccc(OCC(=O)N2CCN(S(=O)(=O)c3ccccc3)CC2)c([N+](=O)[O-])n1`: the outcome was inactive.
On to `O=C(CSc1nnc(-c2ccc(Br)cc2)o1)Nc1cccc2ccccc12`, for which the compound was called inactive.
For `COc1ccc(CCN2CC3=C(C2=O)C(c2ccccc2)NC(=O)N3C)cc1OC` (centres undefined), the result was inactive.
In the case of `COc1ccc(C2=Nc3nc(-c4ccccc4)cn3C(c3ccc(OC)cc3)C2)cc1` (centres undefined), the compound was classed as inactive.
Turning to `CC(C)CC(=O)N/C(N)=N/c1nc2ccccc2s1`, the compound was called inactive.
For `O=C1NC(=Nc2ccccc2)/C(=C/c2ccco2)S1`, the compound was called inactive.
For the compound `O=C(CNC(=O)OCc1ccccc1)NCC(=O)N1CCCC1C(=O)OCc1ccccc1` (centres undefined), the compound was classed as inactive.
`CC(NC(=O)CSc1nc2c(cc1C#N)CN(C)CC2)c1ccccc1` (centres undefined): the compound was called inactive.
As for `CCCn1c(N)c(C(=O)COC(=O)c2c(C)noc2C)c(=O)n(C)c1=O`, the result was inactive.
In the case of `CC(CO)(CO)NCc1ccc(-c2ccccc2)cc1`, the outcome was inactive.
Take `COc1ccc2c(c1)C1C=CCC1C(c1cc3c(cc1Br)OCO3)N2` (centres undefined): the outcome was inactive.
With `O=C1CCCc2c1cc(C(=O)NCc1ccco1)c(=O)n2-c1ccc(Cl)cc1`, the compound was called inactive.
The result for `CCOc1ccccc1Nc1nc2ccccc2n2cnnc12` reads “inactive”.
As for `O=C(CCN1CCCCC1)NCC1OCCc2ccccc21` (centres undefined), the outcome was inactive.
For `O=C(CCN1CCc2ccccc2C(c2ccccc2)C1)c1ccc2c(c1)OCCO2` (centres undefined), the outcome was inactive.
On to `c1ccc(Cn2nnc3c(NCc4ccc5c(c4)OCO5)nc(C4CC4)nc32)cc1`, for which the result was inactive.
Turning to `FC(F)Oc1ccc(NC(=S)NCc2nc3ccccc3[nH]2)cc1`, the result was inactive.
As to `O=C1C2CCCN2c2ccc(S(=O)(=O)N3CCOCC3)cc2N1Cc1ccccc1F` (centres undefined), the outcome was inactive.
Take `CCOc1cc(S(=O)(=O)N2CCN(CC)CC2)ccc1Cl`: the result was inactive.
In the case of `c1ccc(-n2cnc3cc(NCc4ccncc4)ccc32)cc1`, the compound was classed as inactive.
The result for `CCCCn1c(/N=C/c2ccccc2NS(=O)(=O)c2ccc(C)cc2)nc2ccccc21` reads “inactive”; that for `CCN(CC)C(=O)CP(=O)(c1ccccc1)c1ccccc1`, “inactive”; that for `O=c1[nH]c(CSc2nnc(NCCCN3CCOCC3)s2)nc2cc(Cl)ccc12`, “inactive”.
`O=C(CSCc1cccc(CSCC(=O)Nc2ccc3ccccc3c2)n1)Nc1ccc2ccccc2c1`: the compound was classed as inactive.
As to `CCN(CC)S(=O)(=O)c1ccc2c(c1)nc(SCC(=O)N1CCOCC1)n2-c1ccccc1OC`, the call was inactive.
The result for `CCCc1cc(-c2nc(N)ncc2-c2ccc3c(c2)OCCCO3)c(O)cc1OC` reads “inactive”; that for `c1ccc(CNc2nc(N3CCN(Cc4ccccc4)CC3)nc3ccccc23)cc1`, “inactive”.
As to `O=S(=O)(c1ccc(S(=O)(=O)N2CCN(C/C=C/c3ccccc3)CC2)cc1)N1CCCC1`, the compound was classed as inactive.
Regarding `CCN1CCN(c2oc(COc3ccc(Cl)cc3)nc2C#N)CC1`, the compound was classed as inactive.
The result for `COc1ccc(NC(=O)C(Sc2nnc(-c3ccncc3)n2-c2ccccc2C)c2ccccc2)cc1Cl` (centres undefined) reads “inactive”.
Turning to `Cc1ccc(S(=O)(=O)NC2c3cccc4cccc(c34)C2Sc2n[nH]c(N)n2)cc1` (centres undefined), the compound was classed as inactive.
In the case of `Cc1ccc(S(=O)(=O)N2C(=O)CCC2C(=O)N2CCN(C)CC2)cc1` (centres undefined), the compound was called inactive.
The result for `Cc1cccc(C=Nc2ccc3c(c2)oc2ccccc23)c1O` reads “inactive”; that for `COc1ccc2cc(C)c3nnc(SCC(=O)Nc4nc(-c5ccccc5)cs4)n3c2c1`, “inactive”.
As for `c1ccc2cc(CSCc3nc4ccccc4[nH]3)ccc2c1`, the compound was classed as inactive.
Consider `CN(C(=O)c1ccc2c(c1)OCO2)C1(C(=O)NC2CCCCC2)CCCCC1`, for which the compound was called inactive.
The value for `CC(=O)Nc1ccc(C(=O)Nc2nc(-c3cc(C)n(Cc4ccccc4)c3C)cs2)cc1` was “inactive”; that for `O=C(CSc1nc2ccccc2o1)Nc1ccc(N2CCOCC2)c(Cl)c1` was “inactive”; that for `N#Cc1nc(-c2ccco2)oc1NCCCN1CCOCC1` was “inactive”.
The result for `N#C/C(=C\c1c(Cl)cccc1Cl)c1nc2ccccc2[nH]1` reads “inactive”; that for `S=C(NN=C1C2CC3CC(C2)CC1C3)Nc1ccccc1`, “inactive”; that for `Cc1ccc2[nH]c3c(NCc4ccccc4)ncnc3c2c1`, “inactive”.
Consider `C=CCNc1ncnc2c1[nH]c1ccc(C)cc12`, for which the call was inactive.
`COc1cccc(-c2nnc(SCC(=O)Nc3ccc(OC)c(OC)c3)n2N)c1`: the compound was classed as inactive.
Consider `Cc1ccc(C=Nc2ccccc2C(N)=O)s1`, for which the call was inactive.
In the case of `CC1(C)CC(=O)C=C(Nc2ccc(Br)cn2)C1`, the compound was classed as inactive.
With `Cc1ccc(NC(=S)NCc2cccnc2)cc1`, the result was inactive.
As for `S=C(NCc1cccnc1)Nc1cccc(Cl)c1`, the outcome was inactive.
In the case of `OC(COCc1cccs1)CN1CCN(c2ccccn2)CC1` (centres undefined), the compound was called inactive.
Turning to `Cc1oc(CC(C)C)c(CN)c1C(=O)O`, the call was inactive.
The value for `Cc1nc(N)sc1Cc1ccc2c(c1)OCO2` was “inactive”.
For the compound `CC(=O)Nc1cccc(OCC(=O)Nc2ccc(F)cc2)c1`, the result was inactive.
As for `CC(=O)Nc1cccc(OC(=O)c2ccoc2C)c1`, the compound was classed as inactive.
Regarding `CCN(CC)c1nc2n(c(=O)n1)CCO2`, the outcome was inactive.
In the case of `Cc1cc(O)ccc1Nc1nc2ccccc2nc1Nc1ccc(O)cc1C`, the call was inactive.
For `Cc1ccccc1Nc1nc(-c2sc(NC(=O)c3cccc(Cl)c3)nc2C)cs1`, the call was inactive.
In the case of `Cc1ccc(O)c(-c2cc(-c3cccc(F)c3)n[nH]2)c1`, the compound was called inactive.
With `C=CCNC(=O)C(=O)NN=C1CCN(C)CC1`, the outcome was inactive.
In the case of `N#CCOC(=O)c1sccc1-n1cccc1`, the compound was classed as inactive.
Take `O=C(Cc1ccccc1)Nc1cccc(N2C(=O)C=CC2=O)c1`: the compound was classed as inactive.
The result for `Cc1ccc(C2NNC(=O)C2NC(=O)c2ccccc2)cc1` (centres undefined) reads “inactive”.
Turning to `Cc1ccc(-c2nnn(CC(=O)Nc3ccccc3-c3ccccc3)n2)c(-n2cnnn2)c1`, the call was inactive.
The value for `Cc1cc(Nc2ccc(Cl)cc2)nc(N)n1` was “inactive”; that for `CC(C)(C)c1nn(-c2ccccc2)c2[nH]c(=O)c(CNCc3ccco3)cc12` was “inactive”.
In the case of `CC1(C)SC(=S)N(NC(=O)Nc2ccccc2)C1N(O)C(=O)Nc1ccccc1` (centres undefined), the compound was classed as inactive.
The result for `Cc1ccc(Nc2cc(C)nc3nc(C)nn23)cc1` reads “inactive”; that for `COc1ccc2c(c1)cc1n2CCN2CCCN=C12`, “inactive”; that for `O=P(Cc1cc[n+]([O-])cc1)(c1ccccc1)c1ccccc1`, “inactive”.
Consider `CCOC(=O)CCCNC(=O)COC(=O)CCC(=O)c1ccc(F)cc1`, for which the result was inactive.
Regarding `CCCCn1cnc2c(cnn2-c2ccc(F)cc2)c1=O`, the outcome was inactive.
The result for `Cc1cccnc1NC(=O)CCCN1C(=O)c2ccccc2C1=O` reads “inactive”.
Take `O=C(CCN1C(=O)COc2ccccc21)NCCN1CCOCC1`: the outcome was inactive.
Take `COc1cccc(/C=N/n2c(C)nc3ccccc32)c1OC`: the outcome was inactive.
As for `NC(N)=Nc1nc(C2COc3ccccc3O2)cs1` (centres undefined), the result was inactive.
The value for `Cc1cc(-c2csc(N)n2)c(C)n1C` was “inactive”; that for `Cc1ccc(-n2c(C)cc(-c3csc(N)n3)c2C)cc1` was “inactive”; that for `Nc1nc(-c2ccc(Br)cc2)cs1` was “inactive”.
The value for `CN(C(=O)C1CCOC1)c1nnc(-c2ccccn2)s1` (centres undefined) was “inactive”; that for `COc1ccc(-c2cc(C(=O)Nc3cc(C)n(Cc4ccc(Cl)cc4)n3)no2)cc1OC` was “inactive”; that for `COc1cc(S(=O)(=O)N2CCCCC2)ccc1NC=O` was “inactive”.
The result for `CC1(C)CC2CC(C)(CN2C(=O)COC(=O)c2n[nH]c(=O)c3ccccc23)C1` (centres undefined) reads “inactive”; that for `O=C1Nc2ccccc2C12OCC1(CO2)COC2(OC1)C(=O)Nc1ccccc12` (centres undefined), “inactive”.
As for `NCCCCCc1nnc(SCc2ccc(Cl)cc2Cl)o1`, the result was inactive.
As for `O=C(Nc1ccc(O)cc1)c1cc2n(n1)C(C(F)(F)F)CC(c1ccco1)N2` (centres undefined), the compound was classed as inactive.
With `O=C(c1cc(-c2cccs2)nc2ccccc12)N1CCN(c2ccccc2O)CC1`, the compound was called inactive.
Consider `O=C(O)CCc1nn2c3ccccc3n(CCN3CCCCC3)c2nc1=O`, for which the compound was called inactive.
Consider `Cc1ccc(Nc2cc(=O)[nH]c(=O)[nH]2)c(C)c1`, for which the result was inactive.
Turning to `O=C(O)C1CCC(N2C(=O)C3CCCCC3C2=O)CC1` (centres undefined), the compound was classed as inactive.
Turning to `Cc1cc(C(=O)CSc2nnnn2C)c(C)n1-c1ccc2c(c1)OCCO2`, the call was inactive.
With `Cc1ccc(-c2cc(C(=O)Nc3nccs3)c3ccccc3n2)o1`, the call was inactive.
For the compound `O=C(OCc1ccccc1)Oc1cncc(C(=O)O)c1`, the compound was classed as inactive.
For the compound `C=COC(=O)CSc1snc(SCC(=O)OC)c1C#N`, the compound was classed as inactive.
The result for `C=CCSc1ncnc2sc(C)c(C)c12` reads “inactive”.
Turning to `COc1ccc(NC(=O)CCNS(=O)(=O)c2ccc3c(c2)CCC(=O)N3)cc1`, the compound was classed as inactive.
For `CN1CCCC(OC(=O)c2ccc3c(c2)OCCO3)C1` (centres undefined), the result was inactive.
The result for `N#Cc1ccc(N=c2ssnc2Cl)cc1` reads “inactive”; that for `CC(C)(C)n1ncc2c(=O)n(CC(=O)Nc3ccc4c(c3)OCO4)cnc21`, “inactive”; that for `N=c1n(CC(=O)c2ccc([N+](=O)[O-])cc2)c2ccccc2n1Cc1ccccc1`, “inactive”.
For the compound `Cc1ccccc1Cn1c(=N)n(CC(=O)c2ccco2)c2ccccc21`, the call was inactive.
Regarding `Cc1ccc(/C=C/c2ccc(=O)n(Cc3ccccc3Cl)n2)cc1`, the compound was called inactive.
Consider `COc1ccc(-n2c(=O)c3ccccc3n(CC(=O)Nc3cc(C)on3)c2=O)cc1OC`, for which the compound was classed as inactive.
The result for `Cc1cc(-c2c(C)n([O-])c(C)c(C)[n+]2=O)ccc1F` reads “inactive”.
